Test results published in PubChem BioAssay (NCI).
Compounds without any hit were thinned out: in the full panel of roughly 79,000, 15% have a hit. A number with no mark means an inactive call. Calls of active or inactive are those of the source. No stated cut-off is given here; in the data, active means growth inhibition above about 70%; inactive means the rest.

Experiments:
[1] = NCI Yeast Anticancer Drug Screen. Data for the rad50 strain (AID 155);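 further: 0% = growth of vehicle-only cultures of the same strain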; conditions: S. cerevisiae rad50 strain growth inhibition, stronger effect = higher value
Summary of the method: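 DNA repair mutant yeast, compound exposure, growth read-out; inhibition is taken relative to vehicle.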

[2] = NCI Yeast Anticancer Drug Screen. Data for the mec2-1 strain (AID 157); conditions: S. cerevisiae mec2-1 strain, stronger effect = higher value
Summary of the method: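 Yeast mec2-1 mutant treated with compound. Readout: growth inhibition vs vehicle controls.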

[3] = NCI Yeast Anticancer Drug Screen. Data for the sgs1 mgt1 strain (AID 161);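 further: 0% = growth of cultures given vehicle only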; conditions: S. cerevisiae sgs1 mgt1 strain, stronger effect = higher value
Summary of the method: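 Test agents were incubated with a DNA-repair-mutant yeast strain. Growth was then read and compared against vehicle-treated controls.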

[4] = NCI Yeast Anticancer Drug Screen. Data for the cln2 rad14 strain (AID 165);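 further: 0% = growth equal to vehicle treated cultures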; conditions: S. cerevisiae cln2 rad14 strain, stronger effect = higher value
Summary of the method: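 cln2 rad14 yeast strain; compound exposure; growth inhibition read vs vehicle controls.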

[5] = NCI Yeast Anticancer Drug Screen. Data for the bub3 strain (AID 167); conditions: S. cerevisiae bub3 mutant strain, stronger effect = higher value
Summary of the method: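 In this screen, a yeast mutant lacking normal mitotic checkpoint function is challenged with compound. Relative growth versus vehicle gives the inhibition value.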

[6] = NCI Yeast Anticancer Drug Screen. Data for the mlh1 rad18 strain (AID 175); conditions: S. cerevisiae mlh1 rad18 strain growth inhibition, stronger effect = higher value
Summary of the method: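 Yeast w/ defined DNA-repair lesions; compound exposure; growth vs vehicle controls → % inhibition.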

[7] = at 5.0 µM (retest, dose inferred, filed as 0.5)
[8] = at 50.0 µM (retest, dose inferred, filed as 5.0)

CN(C)CCC(/C=C/c1ccccc1)=N\Nc1ccc(Cl)cc1Cl
growth inhibition [1, 7]: 66%
growth inhibition [1, 8]: 87% (active)
growth inhibition ([1]; at 50.0 µM): 99.5% (active)
growth inhibition [2, 7]: 32%
growth inhibition [2, 8]: 94% (active)
growth inhibition ([2]; at 50.0 µM): 99.5% (active)
growth inhibition [3, 7]: 47%
growth inhibition [3, 8]: 91% (active)
growth inhibition ([3]; at 50.0 µM): 99.4% (active)
growth inhibition [4, 7]: 66%
growth inhibition [4, 8]: 88% (active)
growth inhibition ([4]; at 50.0 µM): 98.7% (active)
growth inhibition [5, 7]: 80% (active)
growth inhibition [5, 8]: 90% (active)
growth inhibition ([5]; at 50.0 µM): 98.8% (active)
growth inhibition [6, 7]: 78% (active)
growth inhibition [6, 8]: 91% (active)
growth inhibition ([6]; at 50.0 µM): 99.5% (active)

CN(C)c1nc(NNS(=O)(=O)c2ccc(N)cc2)nc(N(C)C)n1
growth inhibition [1, 7]: 1%
growth inhibition [1, 8]: -17%
growth inhibition ([1]; at 50.0 µM): -27.1%
growth inhibition [2, 7]: 2%
growth inhibition [2, 8]: -1%
growth inhibition ([2]; at 50.0 µM): 7.55%
growth inhibition [3, 7]: 1%
growth inhibition [3, 8]: -72%
growth inhibition ([3]; at 50.0 µM): -5.75%
growth inhibition [4, 7]: 2%
growth inhibition [4, 8]: -6%
growth inhibition ([4]; at 50.0 µM): 55%
growth inhibition [5, 7]: -6%
growth inhibition [5, 8]: -8%
growth inhibition ([5]; at 50.0 µM): -12.3%
growth inhibition [6, 7]: -1%
growth inhibition [6, 8]: 0%
growth inhibition ([6]; at 50.0 µM): 3.85%

CCC(CCCN(CC)CCc1ccccc1)OC(=O)c1cc(OC)c(OC)c(OC)c1 (configuration not stated)
growth inhibition [1, 7]: 5%
growth inhibition [1, 8]: 17%
growth inhibition ([1]; at 50.0 µM): 22.4%
growth inhibition [2, 7]: -10%
growth inhibition [2, 8]: 6%
growth inhibition ([2]; at 50.0 µM): 27.2%
growth inhibition [3, 7]: -1%
growth inhibition [3, 8]: 30%
growth inhibition ([3]; at 50.0 µM): 37.8%
growth inhibition [4, 7]: 2%
growth inhibition [4, 8]: 0%
growth inhibition ([4]; at 50.0 µM): 35.6%
growth inhibition [5, 7]: 4%
growth inhibition [5, 8]: 18%
growth inhibition ([5]; at 50.0 µM): 4%
growth inhibition [6, 7]: 5%
growth inhibition [6, 8]: 10%
growth inhibition ([6]; at 50.0 µM): 54.5%

NNC(=S)NN/C=C(\C=Nc1ccccc1)[N+](=O)[O-]
growth inhibition [1, 7]: 19%
growth inhibition [1, 8]: 80% (active)
growth inhibition ([1]; at 50.0 µM): 69.8%
growth inhibition [2, 7]: -29%
growth inhibition [2, 8]: 70% (active)
growth inhibition ([2]; at 50.0 µM): 68%
growth inhibition [3, 7]: 7%
growth inhibition [3, 8]: 62%
growth inhibition ([3]; at 50.0 µM): 65.5%
growth inhibition [4, 7]: -17%
growth inhibition [4, 8]: 57%
growth inhibition ([4]; at 50.0 µM): 57.5%
growth inhibition [5, 7]: -6%
growth inhibition [5, 8]: 64%
growth inhibition ([5]; at 50.0 µM): 75.1% (active)
growth inhibition [6, 7]: -20%
growth inhibition [6, 8]: 86% (active)
growth inhibition ([6]; at 50.0 µM): 68.8%

COC(=O)c1nc2ccc([N+](=O)[O-])cc2n1O
growth inhibition [1, 7]: -154%
growth inhibition [1, 8]: -155%
growth inhibition ([1]; at 50.0 µM): 2.25%
growth inhibition [2, 7]: -54%
growth inhibition [2, 8]: -59%
growth inhibition ([2]; at 50.0 µM): 19.8%
growth inhibition [3, 7]: -60%
growth inhibition [3, 8]: -70%
growth inhibition ([3]; at 50.0 µM): 2.95%
growth inhibition [4, 7]: -53%
growth inhibition [4, 8]: -60%
growth inhibition ([4]; at 50.0 µM): 36%
growth inhibition [5, 7]: -68%
growth inhibition [5, 8]: -80%
growth inhibition ([5]; at 50.0 µM): 4.8%
growth inhibition [6, 7]: -116%
growth inhibition [6, 8]: -111%
growth inhibition ([6]; at 50.0 µM): 4.3%

CCN(CC)CCNCc1ccccc1
growth inhibition [1, 7]: -157%
growth inhibition [1, 8]: -178%
growth inhibition ([1]; at 50.0 µM): -7.3%
growth inhibition [2, 7]: -49%
growth inhibition [2, 8]: -57%
growth inhibition ([2]; at 50.0 µM): -1.15%
growth inhibition [3, 7]: -64%
growth inhibition [3, 8]: -67%
growth inhibition ([3]; at 50.0 µM): 10.9%
growth inhibition [4, 7]: -62%
growth inhibition [4, 8]: -66%
growth inhibition ([4]; at 50.0 µM): 38.7%
growth inhibition [5, 7]: -70%
growth inhibition [5, 8]: -86%
growth inhibition ([5]; at 50.0 µM): 5.45%
growth inhibition [6, 7]: -139%
growth inhibition [6, 8]: -119%
growth inhibition ([6]; at 50.0 µM): 1.8%

CCOC(=O)/C(Cl)=C(\OCC)C(=O)OCC
growth inhibition [1, 7]: 14%
growth inhibition [1, 8]: 10%
growth inhibition ([1]; at 50.0 µM): -6.4%
growth inhibition [2, 7]: 6%
growth inhibition [2, 8]: 13%
growth inhibition ([2]; at 50.0 µM): 12.3%
growth inhibition [3, 7]: 2%
growth inhibition [3, 8]: 19%
growth inhibition ([3]; at 50.0 µM): 20%
growth inhibition [4, 7]: -5%
growth inhibition [4, 8]: 19%
growth inhibition ([4]; at 50.0 µM): 44.9%
growth inhibition [5, 7]: -1%
growth inhibition [5, 8]: 8%
growth inhibition ([5]; at 50.0 µM): 26.4%
growth inhibition [6, 7]: 12%
growth inhibition [6, 8]: 22%
growth inhibition ([6]; at 50.0 µM): 21.1%

O.O.O=C(O)C(O)C(O)C(OC1OC(CO)C(O)C(O)C1O)C(O)CO.O=C(O)C(O)C(O)C(OC1OC(CO)C(O)C(O)C1O)C(O)CO.[NH-]C1CCCCC1[NH-].[Pt+2] (configuration not stated)
growth inhibition [1, 7]: -6%
growth inhibition [1, 8]: 39%
growth inhibition ([1]; at 50.0 µM): 95.1% (active)
growth inhibition [2, 7]: -6%
growth inhibition [2, 8]: 21%
growth inhibition ([2]; at 50.0 µM): 99.6% (active)
growth inhibition [3, 7]: 0%
growth inhibition [3, 8]: 50%
growth inhibition ([3]; at 50.0 µM): 99.7% (active)
growth inhibition [4, 7]: 2%
growth inhibition [4, 8]: 12%
growth inhibition ([4]; at 50.0 µM): 73.2% (active)
growth inhibition [5, 7]: -2%
growth inhibition [5, 8]: -2%
growth inhibition ([5]; at 50.0 µM): 99.4% (active)
growth inhibition [6, 7]: -6%
growth inhibition [6, 8]: 32%
growth inhibition ([6]; at 50.0 µM): 99.2% (active)

O=[N+]([O-])OC1CCCC(O[N+](=O)[O-])c2c1n([O-])c1ccccc1[n+]2=O (configuration not stated)
growth inhibition [1, 7]: 53%
growth inhibition [1, 8]: 91% (active)
growth inhibition ([1]; at 50.0 µM): 89.3% (active)
growth inhibition [2, 7]: 40%
growth inhibition [2, 8]: 86% (active)
growth inhibition ([2]; at 50.0 µM): 21.2%
growth inhibition [3, 7]: 58%
growth inhibition [3, 8]: 94% (active)
growth inhibition ([3]; at 50.0 µM): 82.5% (active)
growth inhibition [4, 7]: 39%
growth inhibition [4, 8]: 84% (active)
growth inhibition ([4]; at 50.0 µM): 47.1%
growth inhibition [5, 7]: 19%
growth inhibition [5, 8]: 73% (active)
growth inhibition ([5]; at 50.0 µM): 17.5%
growth inhibition [6, 7]: 53%
growth inhibition [6, 8]: 94% (active)
growth inhibition ([6]; at 50.0 µM): 84% (active)
